Inconclusive results are not listed. Activity calls are given as the source filed them. Unless noted, calls follow the shape of the full dose curve.
How the values were obtained:
[1] = Nuclear factor erythroid 2-related factor 2/antioxidant responsive element (Nrf2/ARE) small molecule agonists: qHTS cell viability counter screen in human keratinocytes (AID 1919968; active = well fitted curve in the direction sought with a large enough effect in the repeat runs; an effect the other way counts as inactive or inconclusive; also: nearly all actives have a fitted effect of over 55% in size)
Summary of the method: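 Stably transfected HaCaT (KeratinoSens), 1,500/well. Test agents in DMSO were applied for 23 h, 37 C/5% CO2. CellTiter-Fluor was incubated 1 h before the fluorescence read.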

[2] = Nuclear factor erythroid 2-related factor 2/antioxidant responsive element (Nrf2/ARE) small molecule agonists: luciferase reporter gene qHTS assay in human keratinocytes (AID 1919969); also: nearly all actives have a fitted effect of over 35% in size
[3] = biological target: Gonadotropin-releasing hormone receptor (Homo sapiens) (UniProt P30968); assay: Human gonadotropin-releasing hormone receptor (GnRHR) small molecule agonists, calcium flux assay in GnRHR-HEK293 cells (AID 1920063); also: nearly all actives have a fitted effect of over 35% in size
Chain of Gonadotropin-releasing hormone receptor (Homo sapiens) (P30968 whole entry, looked up): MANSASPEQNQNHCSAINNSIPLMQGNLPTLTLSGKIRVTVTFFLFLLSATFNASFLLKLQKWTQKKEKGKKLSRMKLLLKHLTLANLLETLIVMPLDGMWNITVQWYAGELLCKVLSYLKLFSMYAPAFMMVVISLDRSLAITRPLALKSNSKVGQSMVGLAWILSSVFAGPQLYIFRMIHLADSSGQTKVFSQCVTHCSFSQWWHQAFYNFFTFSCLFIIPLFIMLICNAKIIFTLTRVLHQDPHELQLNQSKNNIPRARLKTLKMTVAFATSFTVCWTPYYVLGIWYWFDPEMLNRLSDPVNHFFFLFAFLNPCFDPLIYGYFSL
Summary of the method: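 Stable human GnRHR HEK293 line. 18 h plating, then calcium dye for 1 h at 37 C. Agonist-mode compound addition from DMSO stocks; fluorescence monitored 3 min.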

[4] = biological target: KiSS-1 receptor (Homo sapiens) (UniProt Q969F8); assay: Human kisspeptin (KISS1R) small molecule agonists, calcium flux assay in KISS1R-HEK293 cells (AID 1920064; active = well fitted curve in the direction sought with a large enough effect in the repeat runs; an effect the other way counts as inactive or inconclusive)
Chain of KiSS-1 receptor (Homo sapiens) (Q969F8 whole entry, looked up): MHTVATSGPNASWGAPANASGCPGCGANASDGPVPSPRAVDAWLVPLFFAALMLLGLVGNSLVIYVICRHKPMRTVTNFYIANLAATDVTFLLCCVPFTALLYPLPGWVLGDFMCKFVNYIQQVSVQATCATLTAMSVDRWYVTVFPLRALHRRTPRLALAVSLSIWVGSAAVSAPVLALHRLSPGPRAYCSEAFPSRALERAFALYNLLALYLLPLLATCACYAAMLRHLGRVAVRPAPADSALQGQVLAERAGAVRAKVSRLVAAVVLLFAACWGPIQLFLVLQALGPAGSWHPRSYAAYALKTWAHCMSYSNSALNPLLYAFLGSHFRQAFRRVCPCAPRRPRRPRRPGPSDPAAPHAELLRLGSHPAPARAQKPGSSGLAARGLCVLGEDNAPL
Summary of the method: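 After overnight (18 h) culture at 37 C/5% CO2, human KISS1R-HEK293 cells received calcium dye for 1 h, then test compound; emission at 540 nm (excitation 480 nm) was tracked for 3 min.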

[5] = G protein-coupled receptor (GPCR) small molecule agonists, calcium flux assay: HEK293 wild type cell line counter screen (AID 1920065)
Summary of the method: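 Following 18 h incubation at 37 C/5% CO2, plates got calcium dye for 1 h; compounds, ATP or DMSO were then pinned in and fluorescence followed kinetically (480/540 nm).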

[6] = p53 small molecule agonists, cell-based qHTS assay with human liver microsomes (AID 1963577)
Summary of the method: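 Compounds act here after metabolic activation: human liver microsomes and NADPH, both at 0.5 mg/mL final, were co-added to p53RE-bla cells. Incubation ran 16 h at 37 C, followed by LiveBLAzer detection.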

[7] = p53 small molecule agonists, cell-based qHTS assay with rat liver microsomes (AID 1963578)
Summary of the method: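 Read-out is beta-lactamase reporter fluorescence (LiveBLAzer, 2 h, room temperature, dark) in p53RE-bla cells treated 16 h at 37 C with compound, rat liver microsomes and NADPH, both 0.5 mg/mL final.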

[8] = p53 small molecule agonists, cell-based qHTS assay with human liver microsomes: qHTS cell viability counter screen (AID 1963579); also: nearly all actives have a fitted effect of over 45% in size
Summary of the method: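 Cells carrying the p53 response-element beta-lactamase reporter are treated for 16 h at 37 C with test compounds in the presence of human liver microsomes and NADPH (both 0.5 mg/mL final); ATP-based CellTiter-Glo luminescence then reports viability.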

[9] = p53 small molecule agonists, cell-based qHTS assay: qHTS cell viability counter screen (AID 1963581); also: nearly all actives have a fitted effect of over 45% in size
Summary of the method: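 qHTS counter screen: 16 h compound exposure at 37 C of p53RE-bla HCT-116 cells (4,000 per well, seeded 5 h prior), cell viability by ATP luminescence.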

[10] = p53 small molecule agonists, cell-based qHTS assay (AID 1963582; active = well fitted activation curve with a large enough effect in the signal ratio in the repeat runs, not every such curve was filed as active; the % refers to the signal ratio)
Summary of the method: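 Measured: fluorescence from cleaved LiveBLAzer substrate. System: p53RE-bla cells, 16 h compound treatment at 37 C, 2 h substrate step at room temperature.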

[11] = biological target: 5-hydroxytryptamine receptor 2A (Homo sapiens) (UniProt P28223); assay: 5-hydroxytryptamine receptor 2A (HTR2A) small molecule antagonists, cell-based qHTS assay (AID 1963586); also: nearly all actives have a fitted effect of over 45% in size
Chain of 5-hydroxytryptamine receptor 2A (Homo sapiens) (P28223 whole entry, looked up): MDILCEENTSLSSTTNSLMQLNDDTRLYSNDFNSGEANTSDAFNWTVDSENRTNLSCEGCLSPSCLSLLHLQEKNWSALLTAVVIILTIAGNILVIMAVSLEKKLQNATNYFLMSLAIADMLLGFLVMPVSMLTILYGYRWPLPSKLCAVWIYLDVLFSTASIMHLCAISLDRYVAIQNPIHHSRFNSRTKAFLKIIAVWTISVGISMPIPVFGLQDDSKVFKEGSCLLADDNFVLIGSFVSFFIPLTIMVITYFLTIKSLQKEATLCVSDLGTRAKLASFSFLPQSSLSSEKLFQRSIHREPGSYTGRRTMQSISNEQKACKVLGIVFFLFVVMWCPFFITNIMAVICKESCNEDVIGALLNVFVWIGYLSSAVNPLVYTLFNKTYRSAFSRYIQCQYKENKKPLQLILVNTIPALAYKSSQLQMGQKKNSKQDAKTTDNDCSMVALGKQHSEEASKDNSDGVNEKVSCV
Summary of the method: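 CHO cells stably expressing human HTR2A were plated for 18 h at 37 C, then loaded with calcium dye for 1 h. Compounds were preincubated 5 min at room temperature before DOI (4 nM solution) was added. Kinetic fluorescence was read for 3 min.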

[12] = biological target: 5-hydroxytryptamine receptor 2A (Homo sapiens) (UniProt P28223); assay: 5-hydroxytryptamine receptor 2A (HTR2A) small molecule agonists, cell-based qHTS assay (AID 1963587); also: nearly all actives have a fitted effect of over 30% in size
Summary of the method: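 Kinetic calcium-flux fluorescence (2 min, 1 sec intervals) after compound addition in agonist mode. HTR2A-CHO cells were cultured 18 h, then dye-loaded 1 h at 37 C.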

[13] = biological target: Muscarinic acetylcholine receptor M1 (Homo sapiens) (UniProt P11229); assay: Cholinergic receptor muscarinic 1 (CHRM1) small molecule antagonists, cell-based qHTS assay (AID 1963588); also: nearly all actives have a fitted effect of over 40% in size
Chain of Muscarinic acetylcholine receptor M1 (Homo sapiens) (P11229 whole entry, looked up): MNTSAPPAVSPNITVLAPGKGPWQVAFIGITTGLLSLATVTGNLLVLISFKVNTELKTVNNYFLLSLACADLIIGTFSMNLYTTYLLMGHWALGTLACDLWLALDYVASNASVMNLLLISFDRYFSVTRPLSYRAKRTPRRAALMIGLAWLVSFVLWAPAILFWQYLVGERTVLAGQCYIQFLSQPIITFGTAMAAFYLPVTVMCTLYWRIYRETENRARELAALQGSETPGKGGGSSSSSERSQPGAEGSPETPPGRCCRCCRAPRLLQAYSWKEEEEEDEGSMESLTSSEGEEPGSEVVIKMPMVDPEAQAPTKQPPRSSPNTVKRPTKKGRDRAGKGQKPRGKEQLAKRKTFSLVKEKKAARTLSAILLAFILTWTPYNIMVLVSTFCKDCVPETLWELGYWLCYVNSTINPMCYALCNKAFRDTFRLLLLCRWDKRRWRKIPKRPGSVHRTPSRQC
Summary of the method: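 Compounds were tested at 15 concentrations in three independent runs. Dye-loaded CHRM1-CHO cells were exposed 5 min at room temperature before stimulation by acetylcholine added at 50nM. Intracellular calcium was read kinetically on FDSS for 3 min.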

[14] = biological target: Muscarinic acetylcholine receptor M1 (Homo sapiens) (UniProt P11229); assay: Cholinergic receptor muscarinic 1 (CHRM1) small molecule agonists, cell-based qHTS assay (AID 1963589); also: nearly all actives have a fitted effect of over 35% in size
Summary of the method: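 Kinetic fluorescence (1 s intervals) of calcium-sensitive dye in human M1 CHO cells after compound addition; cells pre-incubated 18 h at 37 C/5% CO2 and dye-loaded 1 h.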

[15] = cAMP Responsive Elements (CRE) small molecule agonists, cell-based qHTS assay (AID 1963590)
Summary of the method: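 Test agents in DMSO were incubated 3 h at 37 C/5% CO2 with CRE-bla HEK 293T cells seeded 18 h earlier; LiveBLAzer B/G FRET substrate was added and read after 2 h at room temperature.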

[16] = cAMP Responsive Elements (CRE) small molecule antagonists, cell-based qHTS assay (AID 1963591; active = well fitted inhibition curve with a large enough effect in the signal ratio in the repeat runs, not every such curve was filed as active; the % refers to the signal ratio)
Summary of the method: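 Reporter line CRE-bla HEK 293T in dialyzed-FBS DMEM; cells preincubated 18 h, treated 3 h with compound plus NKH477 (0.25 uM final); LiveBLAzer FRET, 2 h RT.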

[17] = biological target: Beta-2 adrenergic receptor (Homo sapiens) (UniProt P07550); assay: Adrenergic beta2 receptor (ADRB2) small molecule antagonists, cell-based qHTS assay (AID 1963592); also: series mostly up to about 92 µM; nearly all actives have a fitted effect of over 50% in size
Chain of Beta-2 adrenergic receptor (Homo sapiens) (P07550 whole entry, looked up): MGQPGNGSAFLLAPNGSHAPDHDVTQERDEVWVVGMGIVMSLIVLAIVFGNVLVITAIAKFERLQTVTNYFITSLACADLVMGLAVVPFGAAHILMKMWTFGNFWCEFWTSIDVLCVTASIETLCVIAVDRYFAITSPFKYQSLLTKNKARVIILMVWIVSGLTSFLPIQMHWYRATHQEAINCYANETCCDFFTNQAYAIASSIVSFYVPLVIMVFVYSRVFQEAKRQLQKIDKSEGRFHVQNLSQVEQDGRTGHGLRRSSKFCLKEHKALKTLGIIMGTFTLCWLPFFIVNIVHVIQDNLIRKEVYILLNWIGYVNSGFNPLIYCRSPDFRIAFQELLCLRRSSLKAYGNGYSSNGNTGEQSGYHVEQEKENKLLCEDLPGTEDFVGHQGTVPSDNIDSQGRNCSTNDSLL
Summary of the method: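 Assay format: CHO-ADRB2 cells, 18-20hr seeding at 37C/5% CO2, then compound plus 1nM isoproterenol agonist mix for 0.5hr RT. Homogeneous time-resolved fluorescence cAMP detection after 1hr, expressed as 665/615 nm ratio.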

[18] = biological target: D(2) dopamine receptor (Homo sapiens) (UniProt P14416); assay: Dopamine D2 receptor (DRD2) small molecule agonists, cell-based qHTS assay (AID 1963594); also: nearly all actives have a fitted effect of over 35% in size
Chain of D(2) dopamine receptor (Homo sapiens) (P14416 whole entry, looked up): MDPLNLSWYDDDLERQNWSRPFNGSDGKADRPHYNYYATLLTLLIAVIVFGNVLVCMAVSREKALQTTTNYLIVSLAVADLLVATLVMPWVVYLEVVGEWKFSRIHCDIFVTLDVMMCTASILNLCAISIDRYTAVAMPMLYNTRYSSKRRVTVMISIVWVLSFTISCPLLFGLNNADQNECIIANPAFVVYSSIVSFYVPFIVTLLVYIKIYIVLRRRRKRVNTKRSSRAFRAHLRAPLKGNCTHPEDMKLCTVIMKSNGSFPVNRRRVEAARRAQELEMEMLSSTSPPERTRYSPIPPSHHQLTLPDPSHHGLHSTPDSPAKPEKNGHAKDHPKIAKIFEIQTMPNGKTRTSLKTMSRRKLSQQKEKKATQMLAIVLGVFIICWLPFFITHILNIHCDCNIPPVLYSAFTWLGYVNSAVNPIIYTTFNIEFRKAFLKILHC
Summary of the method: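 cAMP accumulation in DRD2-HEK293 cells measured by HTRF after 1 h detection; compounds added 10 min before NKH477 (200nM […]) forskolin-analogue stimulation, 30 min at room temperature, with Ro20-1724 present at 0.1 mM final.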

[19] = biological target: D(2) dopamine receptor (Homo sapiens) (UniProt P14416); assay: Dopamine D2 receptor (DRD2) small molecule antagonists, cell-based qHTS assay (AID 1963595; active = well fitted inhibition curve with a large enough effect in the signal ratio in the repeat runs, with a control signal flat; the % refers to the signal ratio)
Summary of the method: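 Cells were plated and grown for 24 h at 37 °C. Ro20-1724 (0.1 mM final) went in first, then compound for 10 min. NKH477 (200 nM) with quinpirole (12 nM) followed for 30 min at RT, then HTRF detection reagents for 1 h.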

Measured: Potency

CC(C)OC(=O)CCCCC(=O)OC(C)C
inactive: all assays above

COc1ccccc1NC(=O)CC(C)=O
inactive: all assays above

NCc1ccc(S(N)(=O)=O)cc1
not listed: [15]
inactive: all other assays above

CCCCCCCCS
not listed: [15] | [16]
inactive: all other assays above

C=CC(=O)NCOCC(C)C
inactive: all assays above
